Laboratory results reported in PubChem BioAssay AID1159580 (chemical genetic matrix, 2015).
Values joined by “and” are separate entries in the source; they are usually repeats but may differ in a detail not shown here. Equal entries are not always repeated. Hit rate of the full screen: of about 5,500 compounds, about 2,000 (36%) were called active. Another 18% or so got no clear call; they are omitted. Cut-off read from the data, not from the text of the source: active = normalized growth mostly below about 0.91 (no sharp cut-off); inconclusive = no clear call, values can overlap the other calls; inactive = mostly above about 0.92. The list shows a part of the results. Some structures have more than one record in an assay (separate samples or runs), and their calls can disagree.

Assay: chemical genetic growth profiling, strain panel (AID 1159580);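 note: tested at 20 µM; growth read once vehicle control cultures reached saturation at 30 °C; 1 = growth at the plate median or of vehicle wells; lower values mean less growth of the strain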
Conditions: growth OD

Measured: normalized growth

O=c1c2ccccc2[se]n1-c1ccccc1
0.116 (active) and 0.922 (inactive): S. cerevisiae deletion strains, locus YMR307W, strain GAS1, stronger effect = lower value
active: S. cerevisiae deletion strains, locus YJR075W, strain HOC1, stronger effect = lower value 0.0678 | S. cerevisiae deletion strains, locus YKL068W, stronger effect = lower value 0.0623 | S. cerevisiae deletion strains, locus YKL085W, strain MDH1 (second series), stronger effect = lower value 0.0549 | S. cerevisiae deletion strains, locus YKL085W, strain MDH1, stronger effect = lower value 0.0549 | S. cerevisiae deletion strains, locus YKL160W, strain elf1, stronger effect = lower value 0.0672 | S. cerevisiae deletion strains, locus YKL190W, strain CNB1, stronger effect = lower value 0.0495 | S. cerevisiae deletion strains, locus YKR001C, strain vps1, stronger effect = lower value 0.064 | S. cerevisiae deletion strains, locus YKR026C, strain gcn3, stronger effect = lower value 0.0615 | S. cerevisiae deletion strains, locus YKR091W, strain srl3, stronger effect = lower value 0.0622 | S. cerevisiae deletion strains, locus YLL001W, strain dnm1, stronger effect = lower value 0.0729 | S. cerevisiae deletion strains, locus YLL026W, stronger effect = lower value 0.0595 | S. cerevisiae deletion strains, locus YLL041C, strain sdh2, stronger effect = lower value 0.0595 | S. cerevisiae deletion strains, locus YLR027C, strain aat2, stronger effect = lower value 0.0567 | S. cerevisiae deletion strains, locus YLR039C, strain RIC1, stronger effect = lower value 0.0906 | S. cerevisiae deletion strains, locus YLR102C, strain apc9, stronger effect = lower value 0.0627 | S. cerevisiae deletion strains, locus YLR113W, strain HOG1, stronger effect = lower value 0.138 | S. cerevisiae deletion strains, locus YLR221C, strain rsa3, stronger effect = lower value 0.061 | S. cerevisiae deletion strains, locus YLR258W, strain gsy2, stronger effect = lower value 0.0609 | S. cerevisiae deletion strains, locus YLR262C, strain YPT6 (second series), stronger effect = lower value 0.0795 | S. cerevisiae deletion strains, locus YLR262C, strain YPT6, stronger effect = lower value 0.0981 | S. cerevisiae deletion strains, locus YLR268W, strain sec22, stronger effect = lower value 0.0733 | S. cerevisiae deletion strains, locus YLR320W, strain mms22, stronger effect = lower value 0.0819 | S. cerevisiae deletion strains, locus YLR330W, strain CHS5, stronger effect = lower value 0.0552 | S. cerevisiae deletion strains, locus YLR342W, strain FKS1 (second series), stronger effect = lower value 0.0785 | S. cerevisiae deletion strains, locus YLR342W, strain FKS1, stronger effect = lower value 0.0773 | S. cerevisiae deletion strains, locus YLR357W, strain rsc2, stronger effect = lower value 0.117 | S. cerevisiae deletion strains, locus YLR370C, strain arc18, stronger effect = lower value 0.0623 | S. cerevisiae deletion strains, locus YLR371W, strain rom2, stronger effect = lower value 0.0624 | S. cerevisiae deletion strains, locus YLR384C, strain iki3, stronger effect = lower value 0.554 | S. cerevisiae deletion strains, locus YLR418C, strain cdc73, stronger effect = lower value 0.0967 | S. cerevisiae deletion strains, locus YML016C, strain PPZ1, stronger effect = lower value 0.0497 | S. cerevisiae deletion strains, locus YML032C, strain rad52, stronger effect = lower value 0.832 | S. cerevisiae deletion strains, locus YML120C, strain ndi1, stronger effect = lower value 0.724 | S. cerevisiae deletion strains, locus YML124C, strain tub3, stronger effect = lower value 0.0602 | S. cerevisiae deletion strains, locus YMR058W, strain fet3, stronger effect = lower value 0.062 | S. cerevisiae deletion strains, locus YMR078C, strain ctf18, stronger effect = lower value 0.0748 | S. cerevisiae deletion strains, locus YMR125W, strain sto1, stronger effect = lower value 0.0783 | S. cerevisiae deletion strains, locus YMR129W, stronger effect = lower value 0.0579 | S. cerevisiae deletion strains, locus YMR205C, strain PFK2, stronger effect = lower value 0.134 | S. cerevisiae deletion strains, locus YMR223W, strain ubp8, stronger effect = lower value 0.0699 | S. cerevisiae deletion strains, locus YMR231W, strain pep5, stronger effect = lower value 0.0661 | S. cerevisiae deletion strains, locus YMR263W, strain SAP30, stronger effect = lower value 0.065 | S. cerevisiae deletion strains, locus YNL067W, strain RPL9B, stronger effect = lower value 0.0566 | S. cerevisiae deletion strains, locus YNL071W, strain lat1, stronger effect = lower value 0.0612 | S. cerevisiae deletion strains, locus YNL128W, strain TEP1, stronger effect = lower value 0.0628 | S. cerevisiae deletion strains, locus YNL153C, strain GIM3, stronger effect = lower value 0.0713 and 0.0822 | S. cerevisiae deletion strains, locus YNL209W, strain ssb2, stronger effect = lower value 0.0633 | S. cerevisiae deletion strains, locus YNL224C, strain SQS1, stronger effect = lower value 0.826 | S. cerevisiae deletion strains, locus YNL233W, strain BNI4, stronger effect = lower value 0.0552 | S. cerevisiae deletion strains, locus YNL248C, strain rpa49, stronger effect = lower value 0.0871 | S. cerevisiae deletion strains, locus YNL250W, strain rad50, stronger effect = lower value 0.101 | S. cerevisiae deletion strains, locus YNL271C, strain bni1, stronger effect = lower value 0.0626 | S. cerevisiae deletion strains, locus YNL298W, strain CLA4, stronger effect = lower value 0.0625 | S. cerevisiae deletion strains, locus YNL307C, strain MCK1, stronger effect = lower value 0.0743 | S. cerevisiae deletion strains, locus YNL322C, strain KRE1 (second series), stronger effect = lower value 0.299 | S. cerevisiae deletion strains, locus YNR049C, strain mso1, stronger effect = lower value 0.0582 | S. cerevisiae deletion strains, locus YNR052C, strain pop2, stronger effect = lower value 0.851 | S. cerevisiae deletion strains, locus YOL006C, strain TOP1, stronger effect = lower value 0.102 | S. cerevisiae deletion strains, locus YOR001W, strain rrp6, stronger effect = lower value 0.459 | S. cerevisiae deletion strains, locus YOR061W, strain CKA2, stronger effect = lower value 0.0469 | S. cerevisiae deletion strains, locus YOR069W, strain VPS5, stronger effect = lower value 0.0489 | S. cerevisiae deletion strains, locus YOR070C, strain gyp1, stronger effect = lower value 0.0603 | S. cerevisiae deletion strains, locus YOR080W, strain dia2, stronger effect = lower value 0.803 | S. cerevisiae deletion strains, locus YOR083W, strain WHI5 (second series), stronger effect = lower value 0.0766 | S. cerevisiae deletion strains, locus YOR083W, strain WHI5, stronger effect = lower value 0.0645 | S. cerevisiae deletion strains, locus YOR106W, strain vam3, stronger effect = lower value 0.0667 | S. cerevisiae deletion strains, locus YOR136W, strain idh2, stronger effect = lower value 0.0722 | S. cerevisiae deletion strains, locus YOR184W, strain ser1, stronger effect = lower value 0.0757 | S. cerevisiae deletion strains, locus YOR231W, strain MKK1, stronger effect = lower value 0.118 | S. cerevisiae deletion strains, locus YOR265W, strain rbl2, stronger effect = lower value 0.0602 | S. cerevisiae deletion strains, locus YOR270C, strain vph1, stronger effect = lower value 0.103 | S. cerevisiae deletion strains, locus YOR316C, strain cot1, stronger effect = lower value 0.063 | S. cerevisiae deletion strains, locus YPL051W, strain arl3, stronger effect = lower value 0.0663 | S. cerevisiae deletion strains, locus YPL055C, strain LGE1, stronger effect = lower value 0.0731 | S. cerevisiae deletion strains, locus YPL078C, strain atp4, stronger effect = lower value 0.707 | S. cerevisiae deletion strains, locus YPL106C, strain sse1, stronger effect = lower value 0.105 | S. cerevisiae deletion strains, locus YPL240C, strain hsp82, stronger effect = lower value 0.0588 | S. cerevisiae deletion strains, locus YPL256C, strain CLN2, stronger effect = lower value 0.113 | S. cerevisiae deletion strains, locus YPR119W, strain clb2, stronger effect = lower value 0.0638 | S. cerevisiae deletion strains, locus YPR141C, strain kar3, stronger effect = lower value 0.0669 | S. cerevisiae deletion strains, locus YPR163C, strain tif3, stronger effect = lower value 0.0717 | S. cerevisiae deletion strains, locus YPR167C, strain met16, stronger effect = lower value 0.0625 | S. cerevisiae deletion strains, strain wtn01, stronger effect = lower value 0.0617 | S. cerevisiae strains, strain wild type, stronger effect = lower value 0.0481
0.0495 (active) and 0.989 (inactive): S. cerevisiae deletion strains, locus YNL322C, strain KRE1, stronger effect = lower value
inactive: S. cerevisiae deletion strains, locus YLR058C, strain SHM2, stronger effect = lower value 0.955 | S. cerevisiae deletion strains, locus YNL175C, strain NOP13, stronger effect = lower value 0.998 | S. cerevisiae deletion strains, locus YNL183C, strain NPR1, stronger effect = lower value 0.841 | S. cerevisiae deletion strains, locus YNL197C, strain WHI3, stronger effect = lower value 0.924 | S. cerevisiae deletion strains, locus YOL012C, strain htz1 0.238 | S. cerevisiae deletion strains, locus YOL147C, strain pex11, stronger effect = lower value 1.01 | S. cerevisiae deletion strains, locus YOR144C, strain elg1, stronger effect = lower value 1.01 | S. cerevisiae deletion strains, locus YOR290C, strain snf2, stronger effect = lower value 0.888
0.0501 (active) and 0.992 (inactive): S. cerevisiae deletion strains, locus YPL241C, strain CIN2, stronger effect = lower value
